# From PubChem BioAssay
# Active and inactive are the calls of the source. Unless noted, the rule behind the calls is not given here.
# Assays:
# [1] = test system: Wnt5a (protein binding on small-molecule microarray); assay: Wnt5a binders on small-molecule microarray, primary screen, biophysical, 635/667 nm fluorescence (AID 1142); conditions: 635 nm fluorescence, higher = more signal;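 note: fluorescence read at 667 nm with signal to noise per printed feature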
# [2] = cell viability in Huh7 cells, primary screen, cytotoxicity control for HCV replication inhibitor project, CellTiter-Glo luminescence, basal, 48 h (AID 1143); conditions: Huh7 HCV replicon, higher = more signal, called active from +8 up or from −8 down;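 note: Huh7 hepatoma cells carrying a hepatitis C replication reporter with no stimulus; test concentration not given here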
# [3] = P. aeruginosa biofilm formation inhibitors, primary screen, PAO1 strain, BacTiter-Glo luminescence, LB-PBS (AID 1144); conditions: 12 h, higher = more signal
# [4] = CREB reporter modulators without forskolin, primary screen, cell-based, PC12, CRE-LacZ reporter, unstimulated (AID 1145); conditions: no forskolin, luminescence, 4.5 h, higher = more signal, called active from +8 up or from −8 down
# [5] = CREB reporter modulators under forskolin, primary screen, cell-based, PC12, CRE-LacZ reporter, forskolin-stimulated (AID 1146); conditions: luminescence, 4.5 h, higher = more signal, called active from +8 up or from −8 down;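 note: PC12 cells with 6xCRE LacZ reporter stimulated by forskolin 10 µM; beta-galactosidase reporter signal reflecting CREB driven transcription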
# [6] = target: Streptavidin (Streptomyces avidinii) (UniProt P22629); assay: streptavidin binders on small-molecule microarray, primary screen, artefact control for SMM compound annotation, biophysical, 635/667 nm fluorescence (AID 1147); conditions: streptavidin binding, higher = more signal;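 note: signal reflects streptavidin binding to arrayed compounds as a control protein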
# Streptavidin (Streptomyces avidinii), sequence (P22629 whole entry, looked up): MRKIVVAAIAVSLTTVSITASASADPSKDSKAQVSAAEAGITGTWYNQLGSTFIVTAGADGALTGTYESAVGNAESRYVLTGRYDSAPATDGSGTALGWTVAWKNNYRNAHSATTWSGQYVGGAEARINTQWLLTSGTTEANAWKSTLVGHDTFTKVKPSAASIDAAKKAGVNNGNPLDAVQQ
# [7] = small-molecule binders of probe aInhba, primary screen, biochemical, small-molecule microarray, 635/667 nm fluorescence (AID 1148); conditions: higher = more signal;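 note: score merges 667nm spot fluorescence with signal-to-noise for antibody binding to printed compounds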
# Torsin-1A (Homo sapiens) [8] = target: Torsin-1A (Homo sapiens) (UniProt O14656); assay: torsin A binders from cell lysate, primary screen, small-molecule microarray, wild-type, 635/667 nm (AID 1149); conditions: COS7 hTOR1A-WT lysate, 635 nm fluorescence, higher = more signal
# Torsin-1A (Homo sapiens), sequence (O14656 whole entry, looked up): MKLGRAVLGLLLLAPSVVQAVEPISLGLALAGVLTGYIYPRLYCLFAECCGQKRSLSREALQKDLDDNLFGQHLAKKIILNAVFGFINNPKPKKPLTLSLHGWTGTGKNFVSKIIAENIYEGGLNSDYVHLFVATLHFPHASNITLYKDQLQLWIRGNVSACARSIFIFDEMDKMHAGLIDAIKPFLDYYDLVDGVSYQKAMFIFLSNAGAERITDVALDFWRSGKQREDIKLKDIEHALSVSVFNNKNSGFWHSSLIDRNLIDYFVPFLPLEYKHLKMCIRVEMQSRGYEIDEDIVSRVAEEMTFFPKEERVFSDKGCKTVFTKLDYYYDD
# Torsin-1A (Homo sapiens) [9] = target: Torsin-1A (Homo sapiens) (UniProt O14656); assay: small-molecule binders of mutant TOR1A in lysate, primary screen, cell lysate, small-molecule microarray, COS7 lysate, 635/667 nm fluorescence (AID 1150); conditions: COS7 hTOR1A mutant lysate, 635 nm fluorescence, higher = more signal;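 note: score pools 667 nm emission and signal to noise measuring lysate protein binding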
# [10] = test system: Sonic hedgehog protein (Shh); assay: small-molecule binders of Shh protein, primary screen, biochemical, small-molecule microarray, 635/667 nm fluorescence (AID 1151); conditions: small-molecule microarray binding, 635 nm fluorescence; higher = more signal;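 note: Shh protein binding to compounds spotted on small-molecule microarray slides; score combines spot fluorescence intensity with signal-to-noise across triplicate slides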
# [11] = E. coli DRC41 culture turbidity changes, primary screen, E. coli filamentation inducer project, strain DRC41, OD650, 48 h (AID 1152);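 note: E. coli MC1000 strain DRC41 lacking acrAB efflux pump and sulA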; conditions: E. coli DRC41 (acrAB sulA), higher = more signal, called active from +8 up or from −8 down
# [12] = small-molecule binders of probe aLefty1, primary screen, biochemical, small-molecule microarray, 635/667 nm fluorescence (AID 1153); conditions: higher = more signal;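 note: score merges spot fluorescence with signal-to-noise ratio from the scanned slide images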
# [13] = PSAC antagonists in infected red cells, primary screen, cell-based, P. falciparum Indochina, OD700, 1 h (AID 1154); conditions: P. falciparum Indochina infected RBC osmotic lysis, higher = more signal, called active from +8 up or from −8 down
# [14] = PSAC antagonists in infected red cells, primary screen, cell-based, P. falciparum Indochina, OD700, 2 h (AID 1155);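 note: lysis reports solute entry through the parasite surface anion channel PSAC; channel blockers reduce lysis of infected cells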; conditions: P. falciparum Indochina infected erythrocytes, osmotic lysis OD700; higher = more signal, called active from +8 up or from −8 down
# [15] = osmotic lysis modulators in infected erythrocytes, primary screen, PSAC antagonist project, cell-based, P. falciparum Indochina, OD700, 3 h (AID 1156); conditions: higher = more signal, called active from +8 up or from −8 down
# [16] = PSAC antagonists in infected red cells, primary screen, cell-based, P. falciparum Indochina, OD700, 18 h (AID 1157); conditions: P. falciparum Indochina infected erythrocytes, osmotic lysis OD700, 18 h; higher = more signal, called active from +8 up or from −8 down
# [17] = modulators of S6 phosphorylation in cells, primary screen, cell-based, A549, cytoblot, luminescence, serum-stimulated (AID 1158); conditions: A549 phospho-S6 cytoblot, 5 h, higher = more signal;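 note: serum-stimulated A549 lung adenocarcinoma cells; signal is phosphorylated S6 detected by cytoblot immunostaining with HRP secondary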
# [18] = target: NADPH oxidase 2 (Homo sapiens) (UniProt P04839); assay: NOX2-dependent H2O2 signal modulators, primary screen, NOX inhibitor project, cell-based, HEK293-NOX2, PMA-stimulated, Amplex Red fluorescence (AID 1159); conditions: 45 min, higher = more signal, called active from +8 up or from −8 down; note: test concentration not given here
# NADPH oxidase 2 (Homo sapiens), sequence (P04839 whole entry, looked up): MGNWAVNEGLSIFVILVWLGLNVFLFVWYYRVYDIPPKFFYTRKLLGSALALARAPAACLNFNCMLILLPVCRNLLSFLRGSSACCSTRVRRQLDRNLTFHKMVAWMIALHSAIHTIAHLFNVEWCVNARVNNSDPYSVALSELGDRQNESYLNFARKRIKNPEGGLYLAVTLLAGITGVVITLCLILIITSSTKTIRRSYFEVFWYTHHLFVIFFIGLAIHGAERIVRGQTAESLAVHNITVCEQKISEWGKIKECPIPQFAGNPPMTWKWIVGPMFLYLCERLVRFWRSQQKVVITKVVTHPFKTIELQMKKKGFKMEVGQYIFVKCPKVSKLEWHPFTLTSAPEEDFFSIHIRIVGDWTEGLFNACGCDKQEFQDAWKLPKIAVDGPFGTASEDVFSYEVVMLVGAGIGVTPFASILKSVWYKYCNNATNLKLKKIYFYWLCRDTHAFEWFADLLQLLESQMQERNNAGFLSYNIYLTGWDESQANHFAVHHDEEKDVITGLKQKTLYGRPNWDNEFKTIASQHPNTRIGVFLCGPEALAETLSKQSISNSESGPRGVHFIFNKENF
# [19] = target: NADPH oxidase 4 (Homo sapiens) (UniProt Q9NPH5); assay: NOX4-dependent H2O2 signal modulators, primary screen, NOX inhibitor project, cell-based, HEK293-NOX4, tetracycline-induced, Amplex Red fluorescence (AID 1160); conditions: 45 min, higher = more signal, called active from +8 up or from −8 down
# NADPH oxidase 4 (Homo sapiens), sequence (Q9NPH5 whole entry, looked up): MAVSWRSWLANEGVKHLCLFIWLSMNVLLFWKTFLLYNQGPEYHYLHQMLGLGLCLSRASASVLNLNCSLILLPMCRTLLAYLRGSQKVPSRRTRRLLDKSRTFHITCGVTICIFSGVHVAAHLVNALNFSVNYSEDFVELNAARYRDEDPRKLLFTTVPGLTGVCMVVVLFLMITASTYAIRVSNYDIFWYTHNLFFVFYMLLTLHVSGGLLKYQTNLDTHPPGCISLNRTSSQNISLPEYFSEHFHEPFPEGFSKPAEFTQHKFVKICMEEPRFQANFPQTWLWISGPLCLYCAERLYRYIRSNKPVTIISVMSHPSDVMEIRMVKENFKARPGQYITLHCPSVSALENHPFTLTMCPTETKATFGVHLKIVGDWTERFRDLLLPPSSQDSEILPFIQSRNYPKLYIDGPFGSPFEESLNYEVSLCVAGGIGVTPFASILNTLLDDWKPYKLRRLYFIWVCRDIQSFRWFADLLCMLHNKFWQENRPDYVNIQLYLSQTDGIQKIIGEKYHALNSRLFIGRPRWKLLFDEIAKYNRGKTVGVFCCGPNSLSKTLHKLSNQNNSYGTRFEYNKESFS
# [20] = target: NADPH oxidase 5 (Homo sapiens) (UniProt Q96PH1); assay: NOX5-dependent H2O2 signal modulators, primary screen, NOX inhibitor project, cell-based, HEK293-NOX5, Amplex Red fluorescence (AID 1161); conditions: HEK293-NOX5, ionomycin, 45 min, higher = more signal
# NADPH oxidase 5 (Homo sapiens), sequence (Q96PH1 whole entry, looked up): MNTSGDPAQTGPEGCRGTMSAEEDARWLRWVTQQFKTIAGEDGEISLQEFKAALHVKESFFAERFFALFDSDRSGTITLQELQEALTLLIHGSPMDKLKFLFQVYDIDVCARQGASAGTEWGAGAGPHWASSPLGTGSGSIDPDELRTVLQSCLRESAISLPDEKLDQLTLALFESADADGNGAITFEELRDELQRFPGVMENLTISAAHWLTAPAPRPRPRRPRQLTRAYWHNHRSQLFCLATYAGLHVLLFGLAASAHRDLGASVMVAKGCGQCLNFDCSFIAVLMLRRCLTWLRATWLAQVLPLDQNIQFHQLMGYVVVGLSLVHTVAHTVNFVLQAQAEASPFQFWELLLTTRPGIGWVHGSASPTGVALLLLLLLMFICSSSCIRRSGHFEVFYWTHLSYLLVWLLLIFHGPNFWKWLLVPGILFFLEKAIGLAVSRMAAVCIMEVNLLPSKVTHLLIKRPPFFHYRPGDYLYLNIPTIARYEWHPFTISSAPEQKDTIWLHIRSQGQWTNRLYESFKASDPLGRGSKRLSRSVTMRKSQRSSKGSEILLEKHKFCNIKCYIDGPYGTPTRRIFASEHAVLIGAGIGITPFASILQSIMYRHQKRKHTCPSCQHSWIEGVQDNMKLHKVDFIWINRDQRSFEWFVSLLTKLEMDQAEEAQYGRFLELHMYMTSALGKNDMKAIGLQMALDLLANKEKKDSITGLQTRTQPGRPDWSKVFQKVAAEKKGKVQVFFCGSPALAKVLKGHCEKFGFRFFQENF
SMILES,composite z-score [1],z-score [2],z-score [3],z-score [4],z-score [5],composite z-score [6],composite z-score [7],composite z-score (Torsin-1A (Homo sapiens) [8]),composite z-score (Torsin-1A (Homo sapiens) [9]),composite z-score [10],z-score [11],composite z-score [12],z-score [13],z-score [14],z-score [15],z-score [16],z-score [17],z-score [18],z-score [19],z-score [20]
CCCNC(=O)OC[C@H]1O[C@H](CCON=C(C)C)C=C[C@@H]1Oc1ccc(OC)cc1,-0.0092,0.599 (inactive),-0.523 (inactive),-0.152 (inactive),-0.315 (inactive),0.102,-0.0791,-0.0198,-0.0963,-0.318,-1.21 (inactive),0.209,0.683 (inactive),0.411 (inactive),-0.551 (inactive),0.367 (inactive),-0.131,-0.278 (inactive),0.389 (inactive),-0.533
COc1cccc([C@H]2Oc3ccc(OC)cc3C(=NOC[C@@H](O)COCc3ccco3)[C@@H]2O)c1,-0.217,-0.564 (inactive),0.357 (inactive),4.9 (inactive),0.493 (inactive),-0.903,-0.205,-1.7,-1.38,-0.0734,-0.964 (inactive),-0.43,0.55 (inactive),-2.05 (inactive),0.135 (inactive),-2.01 (inactive),1.04,-0.262 (inactive),0.378 (inactive),-0.104
C=CC[C@@H]1C=C[C@H](ON=C(C)CCC(=O)OC[C@H]2O[C@H](C#Cc3ccccc3)C=C[C@@H]2Oc2ccc(C)cc2)[C@@H](CO)O1,0.0897,-0.273 (inactive),0.0915 (inactive),-0.306 (inactive),0.435 (inactive),0.635,-0.0375,0.569,0.185,0.795,-1.44 (inactive),0.0594,28 (active),6.05 (inactive),0.068 (inactive),1.57 (inactive),-0.383,-0.367 (inactive),0.0773 (inactive),-0.431
COc1ccc(O[C@H]2C=C[C@@H](c3ccccc3)O[C@@H]2CON=C2[C@H]3CCn4c(=O)n(-c5ccccc5)c(=O)n4[C@H]3[C@H](O)[C@@H]3O[C@H]23)cc1,0.185,-1.53 (inactive),1.92 (inactive),0.834 (inactive),-0.016 (inactive),0.836,-0.2,0.0461,0.066,0.536,-0.402 (inactive),-0.012,8.37 (active),1.25 (inactive),0.671 (inactive),0.858 (inactive),-0.511,-1.37 (inactive),-0.132 (inactive),-0.17
CCOC(=O)[C@H](Cc1ccccc1)NC(=O)CCC1CC(OC(=O)NCCc2ccc(F)cc2)CC2(CCCC(COC(=O)NCCOC)O2)O1 (stereo not given in full),1.58,-0.326 (inactive),-0.852 (inactive),0.473 (inactive),-0.728 (inactive),1.19,0.122,0.998,0.753,0.784,0.602 (inactive),-0.0468,19.4 (active),4.99 (inactive),0.486 (inactive),0.737 (inactive),0.011,0.188 (inactive),0.251 (inactive),0.0245
CO[C@@H]1C=CCC(=O)N2CCC[C@H]2C(=O)OC[C@@H](C)C(=O)OC[C@H]1C,0.172,-0.0949 (inactive),-1.23 (inactive),-0.0234 (inactive),0.2 (inactive),-0.482,-0.0762,-0.0067,0.652,1.68,1.12 (inactive),0.154,0.0026 (inactive),0.155 (inactive),0.335 (inactive),0.181 (inactive),0.467,-0.805 (inactive),0.766 (inactive),0.147
COC(=O)[C@H](C)NC(=O)CCC1CC(OC(=O)NCCc2ccc(F)cc2)CC2(CCCC(COC(=O)NCc3cccc(C(F)(F)F)c3)O2)O1 (stereo not given in full),0.116,-0.382 (inactive),0.198 (inactive),0.0178 (inactive),0.144 (inactive),0.213,-0.242,0.818,0.0548,1.09,0.419 (inactive),-0.181,9.11 (active),0.445 (inactive),-0.45 (inactive),0.125 (inactive),-0.416,1.23 (inactive),-1.65 (inactive),-1.14
CO[C@H]1COC(=O)CC=C[C@@H](C)[C@H](OC)COC(=O)CCC[C@@H]1C,-0.0494,-0.127 (inactive),-0.913 (inactive),-0.482 (inactive),0.0877 (inactive),0.0616,-0.153,1.89,0.33,1.18,0.398 (inactive),-0.216,-0.674 (inactive),-1.22 (inactive),-0.518 (inactive),-2.08 (inactive),-0.0645,0.00516 (inactive),0.612 (inactive),0.863
